{"source": "PubChem BioAssay (NCI)", "note": "This is part of a sample that, as a whole, favours compounds with a hit. Of some 83,000 tested, about 20% had one in any assay.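 Step 1: grow cells in 96-well plates. Step 2: add test compound at a single concentration. Step 3: incubate 48 h. Step 4: record percent growth.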 Active and inactive are the calls of the source. How the source made its calls: active means growth percent below 10; inactive means the rest."}
{"system": "OVCAR-3 ovarian", "experiment": "NCI-60 one-dose screen, 48 h (100 = growth as untreated, 0 = no growth, -100 = all killed)", "conditions": "10 µM"}
{"smiles": "O=C(Nc1ccccc1)Nc1ncnc2c1ncn2-c1ccccc1", "growth": "73.7% (inactive)"}
{"smiles": "CCn1c(SC/C(=N/O)c2ccccc2)nnc1-c1ccccc1", "growth": "121% (inactive)"}
{"smiles": "Cc1cc(SCc2ccccc2)nc(N)n1", "growth": "123% (inactive)"}
{"smiles": "COc1cc2cc(Oc3ccc(NC(=O)Nc4ccc(Cl)c(C(F)(F)F)c4)cc3)c(C)nc2cc1OC", "growth": "-27.3% (active)"}
{"smiles": "CCCCCCCCCCCCCCCCCC[n+]1ccc2c(C)c3c(c(C)c2c1)c1cc(O)ccc1n3CC", "growth": "4.31% (active)"}
{"smiles": "CN1CCc2c(sc3nc4n(-c5ccc(Cl)cc5)cnn4c(=O)c23)C1", "growth": "101% (inactive)"}
{"smiles": "C[n+]1c2ccccc2nc2ccccc21", "growth": "4.06% (active)"}
{"system": "HS 578T breast", "experiment": "NCI-60 one-dose screen, 48 h (100 = growth as untreated, 0 = no growth, -100 = all killed)", "conditions": "10 µM"}
{"smiles": "CCOC(=O)c1cc(C(=O)c2cc(OC)cc(OC)c2)n2ncc3ccccc3c12", "growth": "17.8% (inactive)"}
{"smiles": "C=CCN(CC=C)C(=O)[C@H](CC)[C@@H]1CC[C@@H](C)[C@@H]([C@H](C)[C@@H](O)[C@@H](C)C(=O)[C@H](CC)C2O[C@]3(C=CC(=O)[C@]4(CC[C@@](C)([C@H]5CC[C@](O)(CC)[C@H](C)O5)O4)O3)[C@H](C)C[C@@H]2C)O1", "note": "(stereo partly drawn)", "growth": "33.9% (inactive)"}
{"smiles": "Cc1c2c(nn1C(=O)c1nn(-c3ccc(Cl)cc3)cc1O)-c1ccccc1CC2", "growth": "71.5% (inactive)"}
{"smiles": "O=C(CCn1cnc2c(cc(-c3ccccc3)n2-c2ccccc2)c1=O)Nc1ccc(F)cc1", "growth": "63.1% (inactive)"}
{"smiles": "COc1ccc(-c2onc(N)c2-c2cc(OC)c3c(c2)OCO3)cc1", "growth": "33.8% (inactive)"}
{"smiles": "CCCN(CCC)C(=O)[C@H](CC)[C@@H]1CC[C@@H](C)[C@@H]([C@H](C)[C@@H](O)[C@@H](C)C(=O)[C@H](CC)C2O[C@]3(C=C[C@@H](O)[C@]4(CC[C@@](C)([C@H]5CC[C@](O)(CC)[C@H](C)O5)O4)O3)[C@H](C)C[C@@H]2C)O1", "note": "(stereo partly drawn)", "growth": "11.7% (inactive)"}
{"smiles": "CCOC(=O)c1cc(C(=O)c2cc(OC)c(OC)c(OC)c2)n2c1ccc1c3cccnc3ccc12", "growth": "72.8% (inactive)"}
{"smiles": "COc1cc(NC(=O)Nc2cnc(Nc3ccc(N4CCOCC4)cc3)nc2Oc2cccc(OC)c2)cc(OC)c1", "growth": "23.2% (inactive)"}
{"smiles": "Fc1ccc2[nH]cc(-c3nc(-c4ccsc4)cs3)c2c1", "growth": "96.8% (inactive)"}
{"smiles": "IC(I)I", "growth": "-4.06% (active)"}
{"smiles": "Cc1ccc(-n2c(C)nn3c(=O)c4c5c(sc4nc23)CN(C)CC5)cc1", "growth": "107% (inactive)"}
{"smiles": "CN(C)c1ccc(/C=N/NC(=O)c2ccccc2Nc2cccc(C(F)(F)F)c2)cc1", "growth": "83.5% (inactive)"}
{"smiles": "O=C(CCCCNC(=O)c1nc(-c2ccccc2)n(-c2ccccc2)n1)NO", "growth": "60.8% (inactive)"}
{"smiles": "COc1ccc(-c2cc(-c3ccc(OC)c(OC)c3)nc(SCCCC(=O)NO)n2)cc1", "growth": "4.08% (active)"}
{"smiles": "COc1cc(C2CC(c3ccccc3)=NN2C(C)=O)cc(OC)c1OC", "note": "(stereo not drawn)", "growth": "48.4% (inactive)"}
{"smiles": "O=C(/C=C/C=C/c1c(C2CC2)nc2ccccc2c1-c1ccc(F)cc1)c1cccs1", "growth": "24.4% (inactive)"}
{"smiles": "CC(C)N(CCOc1ccc(-c2nc3sccn3c2-c2ccnc(S(C)(=O)=O)n2)cc1)C(C)C", "growth": "76.6% (inactive)"}
{"smiles": "O=C(Nc1nc(-c2ccccc2)nc2c1sc(=S)n2-c1ccccc1)C(F)(F)F", "growth": "96.6% (inactive)"}
{"smiles": "C=CCn1c(SCC(=O)Nc2ccc(C(=O)/C=C/c3ccc(OC)cc3)cc2)nnc1-c1ccc(OC)c(OC)c1", "growth": "86.4% (inactive)"}
{"smiles": "CN1CCN(CC(=O)Nc2cccc(-n3cc(-c4ccncc4)c(-c4ccc(Cl)c(O)c4)n3)c2)CC1", "growth": "38.2% (inactive)"}
{"smiles": "CCc1ccc(C2=NN(c3ccc(S(C)(=O)=O)cc3)C(=O)CC2)cc1", "growth": "-0.675% (active)"}
{"smiles": "Cc1nn(-c2ccc(-c3ccc(OC(F)(F)F)cc3)cc2)c2nc(Cc3ccccc3)nc(N)c12", "growth": "55.5% (inactive)"}
{"smiles": "Cn1c2ccccc2c2c3[nH][nH]c(=O)c3c3c4ccccc4[nH]c3c21", "growth": "41% (inactive)"}
{"smiles": "CC[C@H]1OC(=O)[C@H](C)[C@@H](O[C@H]2C[C@@](C)(OC)[C@@H](O)[C@H](C)O2)[C@H](C)[C@@H](O[C@@H]2O[C@H](C)C[C@H](N(C)C)[C@H]2O)[C@](C)(OC)C/C(C)=C2/O[C@@]1(C)C=C2C", "growth": "62.5% (inactive)"}
{"smiles": "C=C(C)[C@@H]1CC[C@]2(COCCC#N)CC[C@]3(C)[C@H](CC[C@@H]4[C@@]5(C)Cc6c([nH]c7ccccc67)C(C)(C)[C@@H]5CC[C@]43C)[C@@H]12", "growth": "90.6% (inactive)"}
{"smiles": "CC(=O)[C@H]1CC[C@]2(C)[C@@H]1CC[C@@H]1[C@@]3(C)CC(CCC#N)(CCC#N)C(=O)C(C)(C)[C@@H]3CC[C@]12C", "growth": "90.5% (inactive)"}
